# Measured values reported in the supplement of paper PMC10338343.
# ± gives the standard deviation.
# Tested on: MILI (PIWIL2) piRISC loaded with piRNA #1 (26 nt)
# Assay: pre-steady-state target cleavage rate (min^-1); guide: piRNA #1 5'p-UGAGGUAGUAGGUUGUAUAGUAUCCA; MIWI and MILI are mouse PIWI proteins and EfPiwi is from a freshwater sponge; tags in brackets are library labels; higher = faster piRNA-guided slicing of the target
# Details: auxiliary factor: 500 nM mouse GTSF1
# How it was run: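 Three pooled Cleave-'n-Seq trials supplied the data, with k3 capped at 0.0001 min^-1. In each, […] transcribed, DNA-blocked target RNA library and 1 nM active affinity-purified piRISC with one synthetic guide reacted in HEPES–potassium acetate buffer at 33 °C for 0–8 or 0–960 min, with or without 500 nM GTSF1 partner protein. Uncleaved targets were sequenced and normalised to depth and to weakly complementary targets. A burst-and-steady-state fit provided the pre-steady-state cleavage rate.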
# 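Further: 1 nM active piRISC with 0.1 nM target library at 33 °C single turnover.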
row,Sequence,pre-steady-state target cleavage rate
1,GGAGACCUAUGAUAACAACCUACUACACUCA,0.00558 ± 0.0031
2,GGAGACCUAUGUAUAGAACCUACUACGUCA,0.015 ± 0.0034
3,GGAGACCUAUGAUUACAACCUAUCUACCUCA,0.00755 ± 0.003
4,GGAGACCUAUGUAUACAACCUACUACCAUCA,0.0684 ± 0.01
5,GGAGACCUUACUAUACAUCGUACUACCUCA,0.0364 ± 0.0047
6,GGAGACCUAUGAUGACAACCUACUACCUCA,0.00556 ± 0.0019
7,GGAGACCUAUGAAUACAACCUACUACCUAA,0.00505 ± 0.0032
8,GGAGACCUAUGUAUACAACCUACUACCCUCA,0.0911 ± 0.011
9,GGAGACCUAUGAUAUGUACCUACAACCUGA,< 0.0001
10,GGAGACCUUACUAUACUACGUACUACCUCA,0.0307 ± 0.0046
11,GGAGAGGAUAGUAAACAACCUACUACCUCA,0.0497 ± 0.011
12,GGAGACCUAACUUUUCAACCUACUACCUCA,0.0456 ± 0.014
13,GGAGUGGAUAGUAUAGAACCUACUACCUCA,0.146 ± 0.013
14,GGAGACCUAUGAAUACAACGAUGAUGGAGA [g12:g18:cont:t1A],< 0.0001
15,GGAGACCUAUGAAUACAAGCUACUACGUCA,0.0102 ± 0.003
16,GGAGACCAUACAAUACAACCUACUAGCUCA,0.181 ± 0.029
17,GGAGACCUAUCUUUACAACCUACUACGUCA,0.0265 ± 0.0062
18,GGAGACCUAUGAUUAGCAACCUACUACCUCA,0.00597 ± 0.0035
19,GGAGACCUAUGUAUACAACCUACUACCUCA [g2:g19:cont:t1A],0.0765 ± 0.012
20,GGAGACCUAACUAUUCAACCUACUACGUCA,0.0338 ± 0.011

row,Sequence,pre-steady-state target cleavage rate
1,GGAGACCUUACAAUUCAACCUACUACCUCA,0.102 ± 0.013
2,GGAGACCUAUGUAUAGAACCUACUACCUGA,0.00583 ± 0.0025
3,GGAGACCUAACAAUACAACCUACUUCCUCA,0.0651 ± 0.019
4,GGAGACCUAACUAUACAACCUACUAUCCUCA,0.177 ± 0.047
5,GGAGACCUAUGUAUAGAAGCUACUACCUCA,0.0984 ± 0.013
6,GGAGACCUAUGUAUACAACCUACAUCCUCA,0.00671 ± 0.0026
7,GGAGACCUAUGAAUACAUGCUACUACCUCA,0.00268 ± 0.0026
8,GGAGACCUAUGAUUAUAACCUACUACCUCA,0.00484 ± 0.0026
9,GGAGACCUAUGUAAACAACCUACUACCUGA,0.00535 ± 0.0019
10,GGAGACCUAUGUAUAACAACCUACUACCUCA,0.0151 ± 0.0041
11,GGAGACCUUACUAUAGAAGCUACUACCUCA,0.134 ± 0.015
12,GGAGACCUAUGUAUACAAGCUUCUACCUCA,0.0107 ± 0.0027
13,GGAGACCUAACUGUACAACCUACUACCUCA,0.0814 ± 0.024
14,GGAGACCUAUGAUUACAACCUACUACUCUCA,0.00541 ± 0.0034
15,GGAGACCUAUCUAUAGAACCUACUACCACA,0.0472 ± 0.0098
16,GGAGACCUAUGAUAACAACCCACUACCUCA,0.00347 ± 0.0029
17,GGAGACCUAUGAUAACAACCUACACCUCA,< 0.0001
18,GGAGACCUAUGAAUACAACCUAUCUACCUCA,0.00974 ± 0.0026
19,GGAGACCUAUCUAUACAACCUACUUGCUCA,0.109 ± 0.023
20,GGAGACCUAUGUAUACAAGCUACUACCACA,0.177 ± 0.017
